From PubChem BioAssay AID1159580 (chemical genetic matrix, 2015)
Values joined by “and” are separate entries in the source; they are usually repeats but may differ in a detail not shown here. Identical values can stand only once. Out of some 5,500 compounds screened, about 2,000 (36%) were called active. Roughly 18% stayed inconclusive and do not appear here. No stated cut-off is given here; in the data, active means normalized growth mostly below about 0.91 (no sharp cut-off); inconclusive means no clear call, values can overlap the other calls; inactive means mostly above about 0.92. The list shows a part of the results.

Experiment: chemical genetic growth profiling, strain panel (AID 1159580);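 further: tested at 20 µM; growth read once vehicle control cultures reached saturation at 30 °C; 1 = growth at the plate median or of vehicle wells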
Details: S. cerevisiae deletion strains, growth OD

Measured: normalized growth

CC(=O)N1CCN(c2ccc(OCC3CO[C@](Cn4ccnc4)(c4ccc(Cl)cc4Cl)O3)cc2)CC1 (stereo partly drawn)
inactive: locus YIL125W, strain kgd1, stronger effect = lower value 0.964
active: locus YAL021C, strain ccr4, stronger effect = lower value 0.196 | locus YAL026C, strain drs2, stronger effect = lower value 0.0754 | locus YAL030W, strain snc1, stronger effect = lower value 0.0875 | locus YBL061C, strain skt5, stronger effect = lower value 0.0954 | locus YBR009C, strain hhf1, stronger effect = lower value 0.0917 | locus YBR021W, strain FUR4, stronger effect = lower value 0.163 | locus YBR023C, strain chs3, stronger effect = lower value 0.0942 | locus YBR171W, strain sec66, stronger effect = lower value 0.162 | locus YBR229C, strain ROT2, stronger effect = lower value 0.124 | locus YBR231C, strain swc5, stronger effect = lower value 0.0937 | locus YBR279W, strain paf1, stronger effect = lower value 0.0988 | locus YCL011C, strain gbp2, stronger effect = lower value 0.0885 | locus YCL016C, strain dcc1, stronger effect = lower value 0.102 | locus YCL029C, strain bik1, stronger effect = lower value 0.087 | locus YCL061C, strain MRC1, stronger effect = lower value 0.0977 | locus YCL069W, strain vba3, stronger effect = lower value 0.0793 | locus YCR088W, strain abp1, stronger effect = lower value 0.111 | locus YDL005C, strain med2, stronger effect = lower value 0.327 | locus YDL035C, strain GPR1, stronger effect = lower value 0.0672 | locus YDL040C, strain nat1, stronger effect = lower value 0.113 | locus YDL074C, strain BRE1, stronger effect = lower value 0.157 | locus YDL101C, strain DUN1, stronger effect = lower value 0.086 | locus YDL134C, strain PPH21, stronger effect = lower value 0.0637 | locus YDL185W, strain tfp1, stronger effect = lower value 0.542 | locus YDL192W, strain arf1, stronger effect = lower value 0.156 | locus YDR001C, strain nth1, stronger effect = lower value 0.105 | locus YDR069C, strain doa4, stronger effect = lower value 0.228 | locus YDR101C, strain arx1, stronger effect = lower value 0.101 | locus YDR137W, strain rgp1, stronger effect = lower value 0.449 | locus YDR150W, strain NUM1, stronger effect = lower value 0.0966 | locus YDR159W, strain sac3, stronger effect = lower value 0.135 | locus YDR162C, strain NBP2, stronger effect = lower value 0.0614 | locus YDR195W, strain ref2 0.254 | locus YDR297W, strain sur2, stronger effect = lower value 0.1 | locus YDR318W, strain mcm21, stronger effect = lower value 0.0866 | locus YDR334W, strain swr1, stronger effect = lower value 0.0914 | locus YDR335W, strain msn5, stronger effect = lower value 0.101 | locus YDR388W, stronger effect = lower value 0.0742 | locus YDR392W, strain spt3, stronger effect = lower value 0.106 | locus YDR502C, strain sam2, stronger effect = lower value 0.0927 | locus YEL003W, strain gim4, stronger effect = lower value 0.0768 | locus YEL037C, strain rad23, stronger effect = lower value 0.129 | locus YEL061C, strain CIN8 (second series), stronger effect = lower value 0.084 | locus YEL061C, strain CIN8, stronger effect = lower value 0.0807 | locus YER015W, strain faa2, stronger effect = lower value 0.0977 | locus YER016W, strain bim1, stronger effect = lower value 0.0966 | locus YER110C, stronger effect = lower value 0.129 | locus YER111C, strain swi4, stronger effect = lower value 0.123 | locus YER155C, strain BEM2 (second series), stronger effect = lower value 0.329 | locus YER155C, strain BEM2, stronger effect = lower value 0.0986 | locus YER167W, strain BCK2, stronger effect = lower value 0.064 | locus YFR010W, strain ubp6, stronger effect = lower value 0.302 | locus YGL078C, strain dbp3, stronger effect = lower value 0.908 | locus YGL086W, strain mad1, stronger effect = lower value 0.0803 | locus YGL167C, strain pmr1, stronger effect = lower value 0.191 | locus YGL173C, strain kem1, stronger effect = lower value 0.226 | locus YGL227W, strain vid30, stronger effect = lower value 0.0914 | locus YGL240W, strain doc1, stronger effect = lower value 0.166 | locus YGL248W, strain PDE1, stronger effect = lower value 0.0653 | locus YGL253W, strain hxk2, stronger effect = lower value 0.0717 | locus YGR078C, strain PAC10, stronger effect = lower value 0.0678 | locus YGR135W, strain pre9, stronger effect = lower value 0.0918 | locus YGR229C, strain SMI1, stronger effect = lower value 0.0729 | locus YGR252W, strain gcn5, stronger effect = lower value 0.213 | locus YHR013C, strain ard1, stronger effect = lower value 0.139 | locus YHR027C, strain rpn1, stronger effect = lower value 0.174 | locus YHR030C, strain SLT2, stronger effect = lower value 0.0646 and 0.118 | locus YHR079C, strain IRE1 (second series), stronger effect = lower value 0.0993 | locus YHR079C, strain IRE1, stronger effect = lower value 0.155 | locus YHR094C, strain hxt1, stronger effect = lower value 0.0943 | locus YHR129C, strain ARP1, stronger effect = lower value 0.0814 | locus YHR142W, strain chs7, stronger effect = lower value 0.0981 | locus YHR200W, strain rpn10, stronger effect = lower value 0.133 | locus YIL066C, strain RNR3, stronger effect = lower value 0.0659 | locus YIL073C, strain SPO22, stronger effect = lower value 0.202 | locus YIR030C, strain dcg1, stronger effect = lower value 0.0973 | locus YJL092W, strain hpr5, stronger effect = lower value 0.093 | locus YJL095W, strain BCK1 (second series), stronger effect = lower value 0.0703 | locus YJL095W, strain BCK1, stronger effect = lower value 0.0666 and 0.127 | locus YJL115W, strain asf1, stronger effect = lower value 0.113 | locus YJL129C, strain trk1, stronger effect = lower value 0.117 | locus YJL134W, strain LCB3, stronger effect = lower value 0.0818 | locus YJL154C, strain vps35, stronger effect = lower value 0.123 | locus YJL164C, strain tpk1, stronger effect = lower value 0.0872 | locus YJL166W, strain qcr8, stronger effect = lower value 0.0816 | locus YJL168C, strain set2, stronger effect = lower value 0.0995 | locus YJL187C, strain SWE1 (second series), stronger effect = lower value 0.0726
